NPSR antag = qHTS Assay for Antagonists of the Neuropeptide S Receptor: cAMP Signal Transduction; Q6W5P4; CHO-NPSR cells, cAMP TR-FRET, antagonist mode; Potency, µM (titrated, usually from 38.3 µM), most hits filed as inhibitors; 1% of 220,000 active; AID 1461, 2008; also: nearly all actives have a fitted effect of over 50% in size
Target sequence (Q6W5P4 whole entry, looked up): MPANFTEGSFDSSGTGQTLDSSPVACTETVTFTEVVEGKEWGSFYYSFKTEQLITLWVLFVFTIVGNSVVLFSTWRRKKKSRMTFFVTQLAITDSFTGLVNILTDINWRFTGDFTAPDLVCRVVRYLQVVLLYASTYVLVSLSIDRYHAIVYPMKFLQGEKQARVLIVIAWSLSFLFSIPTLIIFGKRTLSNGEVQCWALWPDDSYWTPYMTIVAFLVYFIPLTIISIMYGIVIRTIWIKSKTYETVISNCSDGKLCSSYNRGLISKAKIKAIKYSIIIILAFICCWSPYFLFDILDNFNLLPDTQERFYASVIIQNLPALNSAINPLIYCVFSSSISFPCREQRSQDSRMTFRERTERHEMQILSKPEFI
HPGD block = qHTS Assay for Inhibitors of HPGD (15-Hydroxyprostaglandin Dehydrogenase); 15-hydroxyprostaglandin dehydrogenase [NAD(+)] (Homo sapiens), P15428; purified HPGD, NADH fluorescence kinetic, PGE2 substrate; Potency, µM, actives largely listed as inhibitors; 4.3% of 150,000 active; active = well fitted inhibition curve with a large enough effect, not every such curve was filed as active; inconclusive = small, poorly fitted or top-dose-only effect, or another doubt; inactive = no such curve, though single readings can be large or run the other way
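20 nM HPGD preincubated 15 min at room temperature with compound in 50 mM Tris-HCl pH 8, 0.01% Tween 20. Started with 1 mM NAD+ and 30 uM prostaglandin E2; NADH fluorescence (360/450 nm) read 5 times over 30-s intervals, last minus first.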
Tau FP inhib = qHTS for Inhibitors of Tau Fibril Formation, Fluorescence Polarization | 0.39% of 280,000 active | Potency, µM (titrated, usually from 57.7 µM), most hits filed as inhibitors | AID 1468, 2008 | Microtubule-associated protein tau (Homo sapiens), P10636 | K18 P301L tau heparin fibrillization, Alexa594 FP, 6 h; also: nearly all actives have a fitted effect of over 55% in size
Target sequence (P10636 561-689 P618L limits assumed): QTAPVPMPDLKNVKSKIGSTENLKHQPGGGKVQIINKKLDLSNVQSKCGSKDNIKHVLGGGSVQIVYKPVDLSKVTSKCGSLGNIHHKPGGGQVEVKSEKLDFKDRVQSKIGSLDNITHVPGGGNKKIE
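FP of Alexa 594-tau after heparin (20 uM) induction. Substrate: human K18 P301L, 15 uM unlabeled, 0.24 uM labeled. Buffer 100 mM sodium acetate pH 7. 6 hr, 37 C.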
ALDH1A1 inh = qHTS Assay for Inhibitors of Aldehyde Dehydrogenase 1 (ALDH1A1); Potency, µM (highest dose often 75.3 µM), actives largely listed as inhibitors; Aldehyde dehydrogenase 1A1 (Homo sapiens), P00352; 7.3% of 220,000 active; Purified ALDH1A1, NADH fluorescence, propionaldehyde substrate; active = well fitted inhibition curve with a large enough effect, not every such curve was filed as active; inconclusive = small, poorly fitted or top-dose-only effect, or another doubt; inactive = no such curve, though single readings can be large or run the other way
Tau ThT inhib = qHTS for Inhibitors of Tau Fibril Formation, Thioflavin T Binding; Microtubule-associated protein tau (Homo sapiens), P10636; recombinant tau K18 P301L, heparin-induced fibrillization, ThT fluorescence; Potency, µM (highest dose often 57.4 µM), usual class: inhibitors; 2.1% of 270,000 active; AID 1460, 2008; also: nearly all actives have a fitted effect of over 55% in size
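Heparin-induced fibrillization of the P301L-mutant K18 repeat-domain fragment of human tau was followed by ThT binding in quantitative high-throughput format.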
Tau fluor counter = Counterscreen qHTS for Inhibitors of Tau Fibril Formation, Fluorescence Polarization. tau K18 P301L Alexa594 fluorescence, heparin fibrillization. Potency, µM (series often up to 57.7 µM). 0.93% of 280,000 active; also: nearly all actives have a fitted effect of over 55% in size
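Human tau K18 P301L (15 uM unlabeled, 0.24 uM Alexa 594-labeled) in 100 mM sodium acetate pH 7 with 20 uM heparin, 6 hr at 37 C. ThT 30 uM added, 1 hr ambient; Alexa 594 FP and total fluorescence read at 555/632 nm.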
Each line names hits and unclear results; the compound was inactive in the other large screens; [ ] = remark or other dose. Hits are enriched below; roughly 9.5% of the tested compounds scored in any of these assays. Unless noted, calls follow the shape of the dose curve; as a rule, active = well fitted curve in the direction sought with a large enough effect; inconclusive = small, poorly fitted or top-dose-only effect, or another doubt; inactive = no such curve, though single readings can be large; an effect the other way counts as inactive or inconclusive.

Nc1ncnc2c1nc(Sc1ccc(Cl)cc1)n2[C@H]1O[C@@H]2COP(=O)(O)O[C@H]2[C@@H]1O	none
Cc1ccc(N(CCC#N)C(=O)CCl)cc1C	ALDH1A1 inh 0.35µM
COc1ccccc1OCCCOc1ccc([N+](=O)[O-])cc1Cl	HPGD block 16µM, Tau ThT inhib inconclusive, Tau fluor counter inconclusive
Cc1cc(C)cc(OCC(=O)Nc2cccc3cccnc23)c1	none (no result: NPSR antag, HPGD block, ALDH1A1 inh)
CC1CCCC(NC(=O)Cc2ccc(Br)cc2)C1C (stereo unspecified)	HPGD block 16µM
O=C(O)CCc1cc(I)c(O)c(I)c1	none (no result: NPSR antag, HPGD block)
Cc1c(C(=O)N/N=C/c2ccc(-c3ccccc3[N+](=O)[O-])o2)sc(N)c1C#N	ALDH1A1 inh inconclusive, Tau ThT inhib inconclusive, Tau fluor counter inconclusive
Oc1ccc(N=Nc2ccc3c(c2)OCCO3)c2cccnc12	Tau FP inhib inconclusive, Tau ThT inhib 2µM, Tau fluor counter inconclusive (no result: HPGD block)
COc1cc(OC)cc(C(=O)NCC(=O)OCC(=O)C(C)(C)C)c1	none
S=c1[nH]nc(-c2ccc(Cl)cc2Cl)n1Cc1ccccc1	HPGD block 16µM, ALDH1A1 inh 32µM
CCc1cc(-c2n[nH]c(=S)n2-c2ccccc2C)cs1	HPGD block inconclusive, ALDH1A1 inh 8.9µM
CCC(C)NC(=O)c1ccc(C2SCC(=O)N2Cc2ccccc2)cc1 (stereo unspecified)	ALDH1A1 inh inconclusive (no result: HPGD block)
CN1CCN(S(=O)(=O)c2cc([N+](=O)[O-])ccc2N2CCCCCC2)CC1	ALDH1A1 inh inconclusive
CCOC(=O)N1CCC(N2C(=O)c3ccccc3C2Nc2ccc(S(=O)(=O)N3CCCCC3)cc2)CC1 (stereo unspecified)	NPSR antag 10µM, ALDH1A1 inh 25µM (no result: HPGD block)
CCOC(=O)c1ccoc1CSCc1ccc(C(=O)OC)o1	Tau FP inhib inconclusive, ALDH1A1 inh 25µM, Tau ThT inhib 25µM
CC(NS(=O)(=O)c1ccccc1)C(c1cccs1)N1CCN(C)CC1 (stereo unspecified)	none
CC(=O)c1ccc(N=Nc2ccc(C)cc2)cc1	Tau ThT inhib 4.5µM (no result: HPGD block)
c1coc(-c2nnc3n2C2(CCCC2)Cc2ccccc2-3)c1	none
CCCCc1nnc(NC(=O)CN2C(=O)c3ccccc3C2=O)s1	Tau FP inhib inconclusive (no result: HPGD block)
CC(=O)Nc1ccc2nc(-c3ccc(Br)o3)[nH]c2c1	ALDH1A1 inh 32µM, Tau ThT inhib inconclusive
O=C(COC(=O)c1ccccn1)Nc1ccccc1Cl	ALDH1A1 inh 22µM
CCOC(=O)C1=C(N)OC2=C(C(=O)CC(C)(C)C2)C1C1CCCCC1 (stereo unspecified)	NPSR antag inconclusive
Cc1cc(C)cc(N(C)S(=O)(=O)c2nnc(NC(=O)COc3ccc(C)c(C)c3)s2)c1	none (no result: NPSR antag, HPGD block, ALDH1A1 inh)
O=C(c1ccco1)[C@@H]1[C@@H]2C(=O)N(c3ccccc3)C(=O)[C@@H]2C2c3ccccc3C=CN21 (stereo partly specified)	HPGD block inconclusive, Tau FP inhib inconclusive, ALDH1A1 inh 2.2µM, Tau ThT inhib 25µM
CCOc1ccc(Cc2n[nH]c(=S)n2N)cc1	HPGD block inconclusive, ALDH1A1 inh inconclusive
Cn1c(N)c(C(=O)COC(=O)c2ccco2)c(=O)n(C)c1=O	none
CC(C)(C)c1ccc(O)c(O)c1	HPGD block 10µM, ALDH1A1 inh 0.891µM (no result: NPSR antag, Tau FP inhib, Tau ThT inhib, Tau fluor counter)
CCCCn1c(NC(=O)c2ccco2)c(S(=O)(=O)c2ccc(C)cc2)c2nc3ccccc3nc21	HPGD block inconclusive, Tau FP inhib inconclusive, ALDH1A1 inh inconclusive, Tau ThT inhib 16µM, Tau fluor counter inconclusive
Cc1ccc(N2C(=O)C3C4C=CC(CNC(=S)Nc5cccc(Cl)c5)(O4)C3C2=O)cc1 (stereo unspecified)	ALDH1A1 inh 1.6µM

Compound activity from PubChem BioAssay.
